# The whole screen tested about 310,000 compounds, of which about 14,000 (4.5%) showed an effect of 50% or more. Effects have a minus sign here. This is one part of a sample in which strong results are shown more often than they occur.
# Biological target: human ether-à-go-go-related gene (hERG) potassium channel (human, UniProt Q12809)
# Experiment: primary screen, population patch clamp on CHO cells stably expressing hERG; higher = less effect of the substance
# 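Note: peak tail current of the secondary pulse compared with the same well before compound.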
# human ether-à-go-go-related gene (hERG) potassium channel, sequence (Q12809 whole entry, looked up): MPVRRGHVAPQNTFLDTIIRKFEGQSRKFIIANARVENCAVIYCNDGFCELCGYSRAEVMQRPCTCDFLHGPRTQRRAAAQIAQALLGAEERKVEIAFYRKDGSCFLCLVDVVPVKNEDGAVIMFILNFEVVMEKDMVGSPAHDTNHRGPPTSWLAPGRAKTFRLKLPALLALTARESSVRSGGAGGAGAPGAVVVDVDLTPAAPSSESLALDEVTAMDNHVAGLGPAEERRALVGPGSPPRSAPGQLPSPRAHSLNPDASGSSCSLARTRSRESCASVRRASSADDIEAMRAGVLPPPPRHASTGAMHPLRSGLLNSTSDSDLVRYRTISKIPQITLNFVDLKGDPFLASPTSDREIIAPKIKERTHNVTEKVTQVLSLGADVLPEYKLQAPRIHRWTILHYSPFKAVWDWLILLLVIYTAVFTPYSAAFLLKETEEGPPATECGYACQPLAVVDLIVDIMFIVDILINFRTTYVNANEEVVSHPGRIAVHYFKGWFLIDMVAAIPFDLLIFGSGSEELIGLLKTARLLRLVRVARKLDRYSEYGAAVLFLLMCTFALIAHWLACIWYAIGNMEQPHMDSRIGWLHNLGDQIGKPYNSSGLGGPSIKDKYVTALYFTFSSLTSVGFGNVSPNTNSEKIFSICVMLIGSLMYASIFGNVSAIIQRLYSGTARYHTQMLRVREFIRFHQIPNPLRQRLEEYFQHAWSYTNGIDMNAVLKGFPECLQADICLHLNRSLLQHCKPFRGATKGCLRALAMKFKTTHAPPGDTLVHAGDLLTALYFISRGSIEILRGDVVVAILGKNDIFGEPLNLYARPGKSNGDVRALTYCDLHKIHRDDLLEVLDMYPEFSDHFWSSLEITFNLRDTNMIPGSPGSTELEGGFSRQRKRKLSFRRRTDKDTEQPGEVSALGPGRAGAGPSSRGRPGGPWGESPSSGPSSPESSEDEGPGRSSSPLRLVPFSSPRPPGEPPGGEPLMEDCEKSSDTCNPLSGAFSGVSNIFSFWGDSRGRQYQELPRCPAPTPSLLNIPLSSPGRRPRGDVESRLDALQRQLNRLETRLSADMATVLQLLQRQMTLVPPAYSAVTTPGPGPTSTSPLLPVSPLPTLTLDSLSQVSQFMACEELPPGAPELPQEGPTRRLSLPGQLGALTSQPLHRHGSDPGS
row,SMILES,"hERG current change (%, negative = inhibition) at 10uM [%]"
1,CCN1CCN(c2cc(C)c3cc(NC(=O)c4cnccn4)ccc3n2)CC1,-16.2
2,Cc1cccc(NC(=O)CCS(=O)(=O)c2cccc3nonc23)c1C,7.7
3,COc1ccc(-n2nnnc2SC(C)C(N)=O)cc1 (stereo not shown),8.68
4,CC(C)(C)c1ccc(/C=N/NC(=O)C[n+]2ccccc2)cc1.[Cl-],26
5,Cc1cc(/C=C2/SC(=O)N(CC(=O)N3CCCC3)C2=O)c(C)n1C,-5.16
6,Cc1ccc(OCC(O)CNCc2ccccc2)cc1C (stereo not shown),-33.5
7,O=C(NCCOc1ccc(Cl)cc1)c1ccc2c(c1)OCCO2,-7.8
8,COC(=O)C1=C(C(=O)OC)[C@@H]2N(C)c3ccc(OC)cc3[C@@]23C[C@@H](C(=O)OC)N(C(=O)c2cccs2)C3=N1,-68.3
9,CC1CCCCN1CCNC(=O)CN1C(=O)CSc2ccc(S(=O)(=O)N3CCCCC3)cc21 (stereo not shown),-17.6
10,CCOC(=O)N1CCC(N2CCN(Cc3ccc(F)c(F)c3)C(CCO)C2)CC1 (stereo not shown),-44.7
11,Cc1nc2c(C)cccc2c2c1CCS2,0.813
12,O=C(N/N=C/C(Br)=C/c1ccccc1)c1ccncc1,0.715
13,COc1ccc2cc(CN(CCc3ccccc3)Cc3nnnn3Cc3ccco3)c(=O)[nH]c2c1,-29.7
14,O=C(Nc1ccc(Cl)cc1)N1CC2CC(C1)c1cccc(=O)n1C2 (stereo not shown),4.31
15,O=c1c2ccccc2nc(/C=C/c2ccc3c(c2)OCO3)n1-c1cccc(O)c1,-7.38
16,CCOC(=O)Nc1cccc(NC(=O)c2ccccc2F)c1,7.84
17,CC1CCN(C(=O)COC(=O)CCc2c[nH]c3ccccc23)CC1,9.1
18,Cl.OCCN1CCN(CCOc2ccccc2-c2ccccc2)CC1,-24.1
19,c1ccc(-c2nnc(CSc3nnc(-c4ccncc4)n3Cc3ccco3)o2)cc1,-29.8
20,CC(C)N(C(=O)CSc1nc2ccccc2n1Cc1ccc(F)cc1)C(C)C,-27.3
21,CC1CCN(S(=O)(=O)c2ccc3[nH]c(=O)ccc3c2)CC1,-5.5

row,SMILES,"hERG current change (%, negative = inhibition) at 10uM [%]"
1,CCOC(=O)Cc1csc(NC(=O)COc2ccc3c(c2)CCC3)n1,-1.14
2,CC(=O)c1ccc(NC(=O)C(C)Nc2ccc(Cl)cc2)cc1 (stereo not shown),-4.45
3,O=c1nc2n(c3ccc([N+](=O)[O-])cc13)CCCCC2,-15.4
4,Fc1ccc(C2CC(c3ccc(F)cc3)n3ncnc3N2)cc1 (stereo not shown),-60
5,CCOc1ccc(N2CC(C(=O)NCCc3ccccc3)CC2=O)cc1 (stereo not shown),-29.6
6,O=C(O)Cn1nc2c3c(cccc3c1=O)-c1ccccc1-2,8.18
7,COc1ccc(CNC(=O)COC(=O)c2ccco2)cc1,28.3
8,CC(=O)c1ccc(OCCOc2ccc(C#N)cc2)cc1,-49.4
9,O=C(CSc1nc(-c2ccccc2)nc2ccc(F)cc12)Nc1cccc(C(=O)O)c1,2.54
10,Cc1ccc(OCC(=O)Nc2ccc(N3CCN(C(=O)c4ccc(C)cc4)CC3)cc2)cc1,9.99
11,CSc1cccc(NC(=O)CCCOc2ccc(Cl)cc2C)c1,-2.48
12,COc1ccc(OC)c(NC(=O)[C@@H]2CCCN2C(=O)c2cccs2)c1,-2.19
13,OC(CNCc1ccccc1)c1ccccc1 (stereo not shown),4.68
14,C=CCN1N=C(/C=C/c2ccc(OC)cc2)CCC1=O,6.48
15,CCN(CC)S(=O)(=O)c1ccc(-c2cn3cc(Cl)ccc3n2)cc1,2.07
16,CC1CCN(c2ccc3nnc(CCC(=O)Nc4cc(F)ccc4F)n3n2)CC1,-37.5
17,COc1ccc(-n2c(/C=C/c3ccc(O)cc3)nc3ccccc3c2=O)cc1,-21.6
18,COc1cccc(C(=O)NCC(C)(C)SCc2ccc(F)cc2)c1,-28.2
19,CC(C)CC(=O)NCC(C)NC(=O)CC(C)C (stereo not shown),3.51
20,CCCCCC(=O)Nc1cccc(C2=NOC3(C2)C[C@H](C(N)=O)N(C(=O)CCCCC)C3)c1 (stereo partly shown),-70.7
21,Cc1ccc(NCc2nnc(SCCN3CCCCC3)n2CC2CCCO2)c(C)c1 (stereo not shown),-58.5

row,SMILES,"hERG current change (%, negative = inhibition) at 10uM [%]"
1,COc1ccccc1C(=O)NC(=O)COC(=O)C1CC1C (stereo not shown),-3.4
2,O=C(c1ccc2c(Cl)c3c(nc2c1)CCCC3)N1CCC(N2CCCCC2)CC1,-46
3,CC(C)(C)c1nnc(NC(=O)NS(=O)(=O)c2ccccc2)s1,19.7
4,Cc1ccc2sc(N(CCN(C)C)C(=O)c3ccc(S(=O)(=O)N4CC(C)OC(C)C4)cc3)nc2c1C.Cl (stereo not shown),1.87
5,COc1cccc(-c2nc(C(=O)NCCCN3CCOCC3)cc3c2[nH]c2ccccc23)c1,-65.3
6,Cc1ccc2cc(CN(CC3CCCO3)C(=S)NCc3ccco3)c(=O)[nH]c2c1C (stereo not shown),-40.8
7,CC(C)C(=O)NC(=S)/C=C1/N(C)c2ccccc2C1(C)C,-1.42
8,N#CCC(=O)Nc1ccc(C(=O)OCC(=O)Nc2ccccc2-c2ccccc2)cc1,9.2
9,COc1ccc(CNC(=O)Cc2nn(C)c(=O)c3ccccc23)cc1,-14.2
10,O=C(CSc1ccc(Cl)cc1)N1CCN(c2ccc(Cl)cc2[N+](=O)[O-])CC1,-61.5
11,O=C(CN1C(=O)NC2(CCCCC2)C1=O)Nc1cc(C(F)(F)F)ccc1N1CCCCC1,-1.7
12,CC1CCc2c(sc(NC(=O)C(=O)NCc3ccco3)c2C#N)C1 (stereo not shown),-66.3
13,O=C(c1ccc(Cl)c([N+](=O)[O-])c1)N1CCN(Cc2ccc3c(c2)OCO3)CC1,-26.7
14,Nc1nnnn1/N=C/c1ccccc1OCc1ccccc1,19
15,O=S(=O)(c1ccccc1Cl)N1CCCC1c1nc(-c2cccc(Cl)c2)no1 (stereo not shown),-9.49
16,COc1ccccc1NC(=O)Cn1c(C)nc2c(sc(=S)n2Cc2ccco2)c1=O,-32.6
17,CSc1ccc(/C=C/C(=O)N2CCCN(C)CC2)cc1.Cl,-26.6
18,C#Cc1ccc([C@@H]2C=C(C(=O)NCc3ccccc3)O[C@H](OCc3ccc(CO)cc3)C2)cc1,6.15
19,CN(C)CC(C)(C)CNC(C(=O)Nc1ccc(Cl)cc1C(F)(F)F)c1ccccc1 (stereo not shown),-76.9
20,COc1ccccc1C(=O)Nc1ccccc1C(=O)NC1CCCCC1,-1.19
21,O=S(=O)(c1ccc(Br)s1)N1CCN(c2ncccn2)CC1,-3.42

row,SMILES,"hERG current change (%, negative = inhibition) at 10uM [%]"
1,O=C(Cn1ncc2c3ccccc3n(Cc3ccc(F)cc3)c2c1=O)N1CCC2(CC1)OCCO2,-67.2
2,CSCCC(NC(=O)C1CCC(C)CC1)C(=O)O (stereo not shown),16.6
3,COCCNC(=O)CCC1CCN(Cc2cccc(-c3ccc(C)o3)c2)CC1,-25.3
4,O=C(Nc1ccccc1)NN(C(=O)CCl)c1ccccc1,6.85
5,Cc1ccccc1CN1CCN(CC(=O)NCc2ccccc2)CC1,-22.8
6,COC(=O)CNC(=O)c1cc(-c2ccncc2)nc2c(C)c(Cl)ccc12,-27.9
7,COc1ccc(OCC(=O)N2CCN(S(=O)(=O)c3ccc(Cl)cc3)CC2)cc1,-22.9
8,CN(Cc1cn(C)nc1-c1ccc(Oc2ccccc2)cc1)Cc1cnc2ccccn12,-54
9,O=C(NC1CCN(Cc2ccccc2)CC1)c1c(F)cccc1F,-24.4
10,CCOC(=O)C1(CCc2ccccc2)CCN(C2Cc3ccccc3C2)CC1,-64.8
11,CCC(C)(C)c1ccc(OCCCC[n+]2ccccc2)c(C(C)(C)CC)c1.[Br-],-67.2
12,O=C(N/N=C/c1cccc([N+](=O)[O-])c1)C(=O)N1CCCCCC1,-52.5
13,COCc1cc(CN2CCN(CCc3ccccc3)C(CCO)C2)ccc1OC (stereo not shown),-56.9
14,O=C(NN1C(=O)c2ccccc2C1=O)c1ccncc1,10.4
15,Cc1ccc(N(CC(O)CN2CCOCC2)S(=O)(=O)c2ccc3ccccc3c2)cc1 (stereo not shown),-67.4
16,Cc1nnc(SCC(=O)N2CCN(S(=O)(=O)c3ccc(Cl)cc3)CC2)n(N)c1=O,-19
17,COc1ccc(S(=O)(=O)N/N=C/c2ccc(OCCN3CCOCC3)c(OC)c2)cc1,1.42
18,COc1ccc(C(=O)Nc2ccc(SC(F)F)cc2)cc1,-2.14
19,Cc1oc(-c2ccc(Cl)cc2)nc1CN1CCC(C(=O)NCCCN2CCCC(C)C2)CC1 (stereo not shown),-16.5

# Source: article PMC4336329 (PLoS ONE, 2015)
